Experimental data taken from PubChem BioAssay (EPA / NIEHS).
Activity calls are given as the source filed them. How the source made its calls: active means hit-call score of the fitted dose curve at least 0.9, where 1 is the maximum; inactive means score below 0.9.

Tests used:
Settings in all cases: mRNA level, 48 h; actives raise or lower the signal
[1] = read-out: matrix metalloproteinase-10 (MMP10), MMP10 (gene 4319); assay: LTEA_HepaRG_MMP10: Life Technologies and Expression Analysis (LTEA) Assay for matrix metalloproteinase-10 (MMP10) using HepaRG (AID 2283517)
In short: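 Transcript levels come from Fluidigm qRT-PCR normalized to three housekeeping genes, with curves fitted bidirectionally against 0.5% DMSO. Human HepaRG cells were dosed for 48 hours at concentrations up to 100 uM.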

MYC, MYC (gene 4609) = assay: LTEA_HepaRG_MYC: Life Technologies and Expression Analysis (LTEA) Assay for MYC using HepaRG (AID 2283518)
In short: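 HepaRG, ~100,000 cells/well, collagen I; 48 h plating; serum-free induction medium; 48 h dosing, duplicate, 100 uM top, half-log, 0.5% DMSO; total RNA → qRT-PCR MYC; gain/loss fit vs DMSO.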

[2] = read-out: matrix metalloproteinase-3 (MMP3), MMP3 (gene 4314); assay: LTEA_HepaRG_MMP3: Life Technologies and Expression Analysis (LTEA) Assay for matrix metalloproteinase-3 (MMP3) using HepaRG (AID 2283519)
In short: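 qRT-PCR read-out of MMP3 mRNA (normalised to three housekeeping genes) in HepaRG liver cells after 48 h chemical exposure; 8-point half-log series, top 100 uM, 0.5% DMSO vehicle. Bidirectional curve fitting against DMSO baseline.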

[3] = read-out: Paternally Expressed 10 (PEG10), PEG10 (gene 23089); assay: LTEA_HepaRG_PEG10: Life Technologies and Expression Analysis (LTEA) Assay for Paternally Expressed 10 (PEG10) using HepaRG (AID 2283520);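 on AC50: PEG10 transcript by qRT-PCR normalised to ACTB GAPDH and POLR2A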
In short: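 After 48 h exposure of differentiated HepaRG cells (0.5% DMSO vehicle, eight concentrations up to 100 uM, duplicates), PEG10 mRNA was measured by TaqMan qRT-PCR. Values were normalised to endogenous control genes and analysed bidirectionally against vehicle.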

[4] = read-out: Nuclear factor NF-kappa-B p105 subunit (Homo sapiens) (UniProt P19838); assay: LTEA_HepaRG_NFKB1: Life Technologies and Expression Analysis (LTEA) Assay for Nuclear Factor Kappa B Subunit 1 (NFKB1) using HepaRG (AID 2283521)
In short: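 Differentiated human HepaRG cells in serum-free induction medium with 0.5% DMSO were exposed for 48 h to eight half-log concentrations, top 100 uM, in duplicate. NFKB1 mRNA measured by Fluidigm TaqMan qRT-PCR, normalised to ACTB, GAPDH and POLR2A; bidirectional fit versus DMSO.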

[5] = read-out: Protein phosphatase 2A (PPP2R4), PTPA (gene 5524); assay: LTEA_HepaRG_PPP2R4: Life Technologies and Expression Analysis (LTEA) Assay for Protein phosphatase 2A (PPP2R4) using HepaRG (AID 2283522)
In short: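 Using HepaRG cultures maintained in 0.5% DMSO, chemicals are tested 48 h at up to 100 uM in duplicate. Induction or suppression of PPP2R4 mRNA, measured by qRT-PCR, is fitted bidirectionally against the vehicle baseline.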

[6] = read-out: Phosphatase and tensin (PTEN), PTEN (gene 5728); assay: LTEA_HepaRG_PTEN: Life Technologies and Expression Analysis (LTEA) Assay for Phosphatase and tensin (PTEN) using HepaRG (AID 2283523)
In short: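 HepaRG, 48 h exposure, 8-pt half-log series from 100 uM top, 0.5% DMSO vehicle, duplicates. Readout: Fluidigm qRT-PCR of PTEN transcript; housekeeping normalization (ACTB, GAPDH, POLR2A). Gain or loss fitted relative to DMSO baseline.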

[7] = read-out: solute carrier (SLC22A1), SLC22A1 (gene 6580); assay: LTEA_HepaRG_SLC22A1: Life Technologies and Expression Analysis (LTEA) Assay for solute carrier (SLC22A1) using HepaRG (AID 2283524)
In short: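 qRT-PCR readout (TaqMan, Fluidigm arrays) of SLC22A1 transcript, normalized to three housekeeping genes; bidirectional curve fit relative to 0.5% DMSO vehicle. Differentiated human HepaRG cells, 48 h chemical exposure, top concentration 100 uM, half-log steps, eight points.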

[8] = read-out: NAD(P)H dehydrogenase [quinone] 1 (NQO1), NQO1 (gene 1728); assay: LTEA_HepaRG_NQO1: Life Technologies and Expression Analysis (LTEA) Assay for NAD(P)H dehydrogenase [quinone] 1 (NQO1) using HepaRG (AID 2283526)
In short: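 In this assay, gene expression is read by qRT-PCR after 48 h exposure of HepaRG cells to eight concentrations (max 100 uM, half-log) in 0.5% DMSO. Each chemical runs in duplicate, and activity is scored relative to vehicle.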

[9] = read-out: Nuclear factor erythroid 2-related factor 2 (Homo sapiens) (UniProt Q16236); assay: LTEA_HepaRG_NFE2L2: Life Technologies and Expression Analysis (LTEA) Assay for Nuclear factor erythroid 2-related factor 2 (NFE2L2) Transcription Factor using HepaRG (AID 2283527)
In short: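 HepaRG, 48 h dosing, 8-pt half-log series from 100 uM in 0.5% DMSO, duplicates. Read-out: NFE2L2 mRNA by qRT-PCR (ACTB/GAPDH/POLR2A normalization). Bidirectional curve fit vs DMSO baseline.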

[10] = read-out: succinate dehydrogenase complex iron sulfur subunit B (SDHB), SDHB (gene 6390); assay: LTEA_HepaRG_SDHB: Life Technologies and Expression Analysis (LTEA) Assay for succinate dehydrogenase complex iron sulfur subunit B (SDHB) using HepaRG (AID 2283528)
In short: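 HepaRG cells (~100,000/well, plated 48 h) exposed in duplicate for 48 h in serum-free induction medium to 8-point half-log series from 100 uM in 0.5% DMSO; mRNA by qRT-PCR normalised to ACTB, GAPDH, POLR2A; bidirectional fit versus DMSO.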

[11] = read-out: Signal transducer and activator of transcription 3 (Homo sapiens) (UniProt P40763); assay: LTEA_HepaRG_STAT3: Life Technologies and Expression Analysis (LTEA) Assay for Signal transducer and activator of transcription (STAT3) using HepaRG (AID 2283529)
In short: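 HepaRG, 48 h exposure, 8-pt half-log series (top 100 uM), 0.5% DMSO vehicle, duplicates. Readout: STAT3 transcript by Fluidigm qRT-PCR, housekeeping-normalized; bidirectional fit vs DMSO baseline.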

[12] = read-out: solute carrier (SLCO1B1), SLCO1B1 (gene 10599); assay: LTEA_HepaRG_SLCO1B1: Life Technologies and Expression Analysis (LTEA) Assay for solute carrier (SLCO1B1) using HepaRG (AID 2283530)
In short: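 HepaRG, serum-free induction medium, 48 h dosing, 8-pt half-log from 100 uM, 0.5% DMSO vehicle, duplicates. Readout: SLCO1B1 mRNA, qRT-PCR, ACTB/GAPDH/POLR2A normalization; up or down fit vs DMSO.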

[13] = read-out: sulfotransferase 2A1 (SULT2A1), SULT2A1 (gene 6822); assay: LTEA_HepaRG_SULT2A1: Life Technologies and Expression Analysis (LTEA) Assay for sulfotransferase 2A1 (SULT2A1) using HepaRG (AID 2283531)
In short: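 Transcript levels of SULT2A1, quantified by qRT-PCR and normalized to three housekeeping genes, serve as the readout. Human HepaRG cultures receive test chemicals for 48 h at up to 100 uM in half-log steps, with 0.5% DMSO vehicle.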

[14] = read-out: Transforming Growth Factor (TGFA), TGFA (gene 7039); assay: LTEA_HepaRG_TGFA: Life Technologies and Expression Analysis (LTEA) Assay for Transforming Growth Factor (TGFA) using HepaRG (AID 2283532)
In short: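 qRT-PCR read-out of TGFA transcript, normalized to three housekeeping genes, fitted bidirectionally against 0.5% DMSO baseline. Human HepaRG cultures received chemicals for 48 h at eight half-log concentrations, top 100 uM.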

[15] = read-out: Transforming Growth Factor (TGFB1), TGFB1 (gene 7040); assay: LTEA_HepaRG_TGFB1: Life Technologies and Expression Analysis (LTEA) Assay for Transforming Growth Factor (TGFB1) Transporter using HepaRG (AID 2283533)
In short: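 HepaRG, 48 h post-plating, switched to serum-free induction medium; chemicals 100 uM top, half-log, 8 pts, 0.5% DMSO, dup; 48 h exposure; RNA → Fluidigm TaqMan qRT-PCR; norm ACTB/GAPDH/POLR2A; bidirectional fit vs DMSO.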

TIMP1, TIMP1 (gene 7076) = assay: LTEA_HepaRG_TIMP1: Life Technologies and Expression Analysis (LTEA) Assay for TIMP1 using HepaRG (AID 2283534)
In short: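 Readout is TIMP1 mRNA level measured by qRT-PCR and normalized to three housekeeping genes. Human HepaRG cells were treated for 48 h in duplicate at eight concentrations up to 100 uM (0.5% DMSO); gain or loss fitted against DMSO.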

[16] = read-out: Tumor necrosis factor receptor 1 (TNFRSF1A), TNFRSF1A (gene 7132); assay: LTEA_HepaRG_TNFRSF1A: Life Technologies and Expression Analysis (LTEA) Assay for Tumor necrosis factor receptor 1 (TNFRSF1A) using HepaRG (AID 2283535)
In short: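 Read-out is TNFRSF1A transcript level by TaqMan qRT-PCR, normalized to three housekeeping genes, scored as gain or loss of signal versus 0.5% DMSO. Human HepaRG cells received test chemicals for 48 h at up to 100 uM (half-log series).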

[17] = read-out: Thyroid Hormone Responsive (THRSP), THRSP (gene 7069); assay: LTEA_HepaRG_THRSP: Life Technologies and Expression Analysis (LTEA) Assay for Thyroid Hormone Responsive (THRSP) using HepaRG (AID 2283536)
In short: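 qRT-PCR read-out (Fluidigm TaqMan), housekeeping-normalized (ACTB/GAPDH/POLR2A). HepaRG, 48 h chemical exposure, 8-pt half-log series from 100 uM in 0.5% DMSO, duplicates. Bidirectional curve fit vs 0.5% DMSO baseline.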

[18] = read-out: Cellular tumor antigen p53 (Homo sapiens) (UniProt P04637); assay: LTEA_HepaRG_TP53: Life Technologies and Expression Analysis (LTEA) Assay for Tumor Protein P53 (TP53) using HepaRG (AID 2283537)
In short: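 Differentiated HepaRG cells in serum-free induction medium exposed 48 h in duplicate to 8 half-log concentrations, top 100 uM, 0.5% DMSO. TP53 mRNA by TaqMan qRT-PCR (Fluidigm), normalized to ACTB, GAPDH, POLR2A; fitted bidirectionally versus DMSO.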

Measured: AC50

Nuclear factor NF-kappa-B p105 subunit (Homo sapiens), sequence (P19838 whole entry, looked up): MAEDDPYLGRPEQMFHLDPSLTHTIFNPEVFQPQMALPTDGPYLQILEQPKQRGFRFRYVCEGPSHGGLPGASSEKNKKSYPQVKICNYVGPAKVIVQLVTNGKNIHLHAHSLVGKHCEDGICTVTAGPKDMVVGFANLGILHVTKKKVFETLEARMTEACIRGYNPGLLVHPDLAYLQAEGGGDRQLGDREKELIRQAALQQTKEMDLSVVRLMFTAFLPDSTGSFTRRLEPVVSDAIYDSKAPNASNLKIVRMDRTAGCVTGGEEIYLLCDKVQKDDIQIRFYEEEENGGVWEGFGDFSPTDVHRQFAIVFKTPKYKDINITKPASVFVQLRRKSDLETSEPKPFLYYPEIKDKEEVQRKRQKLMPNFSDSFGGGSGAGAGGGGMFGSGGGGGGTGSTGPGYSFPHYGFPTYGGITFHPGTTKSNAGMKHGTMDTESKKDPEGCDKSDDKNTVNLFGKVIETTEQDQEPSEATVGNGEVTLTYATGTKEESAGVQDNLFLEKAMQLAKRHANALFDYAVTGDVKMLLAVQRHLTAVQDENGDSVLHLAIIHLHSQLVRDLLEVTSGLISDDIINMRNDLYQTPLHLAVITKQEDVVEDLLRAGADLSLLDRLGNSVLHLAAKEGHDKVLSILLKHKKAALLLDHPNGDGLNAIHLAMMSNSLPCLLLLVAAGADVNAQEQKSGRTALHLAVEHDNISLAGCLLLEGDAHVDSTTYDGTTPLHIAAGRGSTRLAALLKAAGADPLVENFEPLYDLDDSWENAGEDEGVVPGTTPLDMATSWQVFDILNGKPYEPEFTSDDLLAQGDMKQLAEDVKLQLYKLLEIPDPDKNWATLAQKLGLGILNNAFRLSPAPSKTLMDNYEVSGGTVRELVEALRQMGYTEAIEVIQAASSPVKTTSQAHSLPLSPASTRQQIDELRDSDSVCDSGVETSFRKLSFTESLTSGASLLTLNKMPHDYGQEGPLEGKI
Nuclear factor erythroid 2-related factor 2 (Homo sapiens), sequence (Q16236 whole entry, looked up): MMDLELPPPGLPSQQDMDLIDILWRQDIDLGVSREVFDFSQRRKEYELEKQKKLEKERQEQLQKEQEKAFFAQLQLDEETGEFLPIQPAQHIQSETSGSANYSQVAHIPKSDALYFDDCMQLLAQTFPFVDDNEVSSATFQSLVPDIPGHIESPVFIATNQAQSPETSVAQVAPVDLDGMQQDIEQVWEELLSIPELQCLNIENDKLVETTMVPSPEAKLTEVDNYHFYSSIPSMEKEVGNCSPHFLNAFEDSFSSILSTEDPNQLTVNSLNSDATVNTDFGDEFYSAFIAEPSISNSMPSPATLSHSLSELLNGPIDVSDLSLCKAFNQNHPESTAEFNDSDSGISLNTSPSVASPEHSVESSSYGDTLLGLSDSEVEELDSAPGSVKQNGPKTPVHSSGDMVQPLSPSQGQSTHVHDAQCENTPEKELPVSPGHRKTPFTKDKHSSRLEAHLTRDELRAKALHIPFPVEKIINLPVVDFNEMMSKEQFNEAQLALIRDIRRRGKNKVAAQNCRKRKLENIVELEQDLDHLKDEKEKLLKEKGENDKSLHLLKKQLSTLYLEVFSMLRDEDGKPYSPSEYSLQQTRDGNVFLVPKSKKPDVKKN
Signal transducer and activator of transcription 3 (Homo sapiens), sequence (P40763 whole entry, looked up): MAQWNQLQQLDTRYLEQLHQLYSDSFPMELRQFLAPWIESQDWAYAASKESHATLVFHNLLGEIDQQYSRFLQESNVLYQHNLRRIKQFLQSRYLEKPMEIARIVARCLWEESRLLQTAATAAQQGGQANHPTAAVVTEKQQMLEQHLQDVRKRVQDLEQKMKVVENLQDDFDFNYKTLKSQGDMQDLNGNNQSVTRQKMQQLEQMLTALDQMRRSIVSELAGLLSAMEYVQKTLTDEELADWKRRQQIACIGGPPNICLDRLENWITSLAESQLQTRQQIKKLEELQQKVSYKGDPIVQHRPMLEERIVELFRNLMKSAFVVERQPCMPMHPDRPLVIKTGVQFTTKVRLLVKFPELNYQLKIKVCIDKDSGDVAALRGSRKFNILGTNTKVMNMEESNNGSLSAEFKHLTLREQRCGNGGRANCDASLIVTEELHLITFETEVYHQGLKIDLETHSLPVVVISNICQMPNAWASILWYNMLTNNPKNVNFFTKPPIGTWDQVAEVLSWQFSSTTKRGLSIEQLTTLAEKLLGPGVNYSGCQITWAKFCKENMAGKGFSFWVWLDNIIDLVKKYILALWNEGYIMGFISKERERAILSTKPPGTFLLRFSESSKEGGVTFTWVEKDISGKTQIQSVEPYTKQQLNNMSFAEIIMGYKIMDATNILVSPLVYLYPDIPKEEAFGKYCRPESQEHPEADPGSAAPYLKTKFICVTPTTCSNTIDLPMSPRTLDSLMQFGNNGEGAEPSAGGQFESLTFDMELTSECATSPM
Cellular tumor antigen p53 (Homo sapiens), sequence (P04637 whole entry, looked up): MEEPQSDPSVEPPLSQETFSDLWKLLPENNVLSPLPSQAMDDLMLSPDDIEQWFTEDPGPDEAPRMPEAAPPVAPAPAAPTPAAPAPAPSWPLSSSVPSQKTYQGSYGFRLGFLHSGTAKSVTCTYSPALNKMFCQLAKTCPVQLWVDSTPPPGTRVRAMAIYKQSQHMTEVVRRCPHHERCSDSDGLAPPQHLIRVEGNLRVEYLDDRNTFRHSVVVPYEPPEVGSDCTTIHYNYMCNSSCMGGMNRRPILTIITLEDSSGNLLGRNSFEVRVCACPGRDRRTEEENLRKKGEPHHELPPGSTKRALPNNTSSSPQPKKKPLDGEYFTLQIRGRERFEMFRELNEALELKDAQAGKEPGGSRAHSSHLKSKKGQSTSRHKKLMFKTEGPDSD

CC(C)(C)c1ccccc1O
not listed: [18]
inactive: all other assays above

Clc1cccc(Cl)c1
not listed: [18]
inactive: all other assays above

O=C(N[C@H]1CN2CCC1CC2)c1ccc2c(c1)OCCO2
not listed: [4] | [18]
inactive: all other assays above

Oc1cc(Cl)c(Cl)cc1Cl
not listed: [18]
inactive: all other assays above

CCCCCCCCCCCCc1cccc(S(=O)(=O)O)c1
active: [9] 45 µM | [14] 45 µM | [15] 45 µM | [17] 66.9 µM
not listed: [18]
inactive: all other assays above

CN(C)C(=S)S
not listed: [4] | [18]
inactive: all other assays above

OCCN(CCO)CCO
not listed: [18]
inactive: all other assays above

Clc1cccc(Cl)c1Cl
not listed: [18]
inactive: all other assays above

N#Cc1cccnc1
not listed: [4] | [18]
inactive: all other assays above

COc1ccccc1N
not listed: [4] | [18]
inactive: all other assays above

Oc1c(Cl)cc(Cl)cc1Cl
active: [18] 50 µM
not listed: [4] | [9]
inactive: all other assays above

O=C(O)C1(c2ccc3c(c2)OC[C@H](Cc2ccc(-c4ccccc4)cc2)[C@H]3O)CCCC1
active: [3] 50 µM | [4] 76 µM | [5] 80.5 µM | [6] 91.5 µM | [10] 81.6 µM | [15] 77.5 µM | TIMP1, TIMP1 (gene 7076) 78.8 µM
not listed: [18]
inactive: all other assays above

CC(C)O.CC(C)O.OCCN(CCO)CCO.OCCN(CCO)CCO.[Ti]
not listed: [18]
inactive: all other assays above

Cc1cc(C)cc(C)c1
not listed: [18]
inactive: all other assays above
